Assay outcomes deposited in PubChem BioAssay by Johns Hopkins Ion Channel Center.
Shown are actives, neighbours in structure and some others; about 2.3% of the full set was active somewhere.
CHT inh – inhibitors of human choline transporter CHT | CHT-expressing cells, membrane potential dye, choline response; active compounds read low | B-score at 10 µM | High affinity choline transporter 1 (Homo sapiens), Q9GZV3 | hit rate 0.86% among 310,000 | AID 488975, 2010;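 active = B-score over 3 SD under the library average, and starting fluorescence ratio not unusually high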;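 note: choline stimulus applied at its EC90 after an EC20 pre-addition; B-score computed on integrated fluorescence ratio after choline addition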
Target sequence (Q9GZV3 whole entry, looked up): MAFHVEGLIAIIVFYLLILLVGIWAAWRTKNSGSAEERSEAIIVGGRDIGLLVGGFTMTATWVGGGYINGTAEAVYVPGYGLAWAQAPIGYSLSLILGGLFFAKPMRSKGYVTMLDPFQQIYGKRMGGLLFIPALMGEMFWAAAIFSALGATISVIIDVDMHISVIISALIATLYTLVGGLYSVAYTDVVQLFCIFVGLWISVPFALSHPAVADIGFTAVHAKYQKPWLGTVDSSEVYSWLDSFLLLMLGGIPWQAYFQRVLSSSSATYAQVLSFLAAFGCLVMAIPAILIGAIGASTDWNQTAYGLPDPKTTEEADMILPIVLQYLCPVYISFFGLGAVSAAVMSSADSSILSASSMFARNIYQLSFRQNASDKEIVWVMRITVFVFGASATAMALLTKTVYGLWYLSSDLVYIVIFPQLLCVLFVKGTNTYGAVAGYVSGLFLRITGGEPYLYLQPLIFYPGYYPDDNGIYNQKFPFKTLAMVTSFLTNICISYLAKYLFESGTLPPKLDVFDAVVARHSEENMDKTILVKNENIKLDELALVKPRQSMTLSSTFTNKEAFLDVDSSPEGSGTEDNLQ
CHT allo act – CHT positive allosteric modulators, primary screen, cell-based, membrane potential dye, choline EC20 | High affinity choline transporter 1 (Homo sapiens), Q9GZV3 | hit rate 0.49% among 310,000 | B-score at 10 µM | AID 488977, 2010 | CHT-expressing cells; active compounds read high; LV-AA mutant CHT in HEK293 cells;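 active = initial fluorescence not abnormally high and integrated response B-score, plate-corrected, over 3 SD above library mean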
ANO1 block – TMEM16A chloride channel inhibitors, primary screen, cell-based, HTS; AID 588511, 2011; normalized B-score (activity score, 25-100; higher = stronger inhibition) at 10 µM; Anoctamin-1 (Mus musculus), Q8BHY3; HEK293 TMEM16A/YFP iodide influx fluorescence, ionomycin; hit rate 1.2% among 310,000;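 active = ratio plate-corrected score three or more library SD toward inhibition, starting fluorescence score within five deviations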;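 note: score derived from kinetic fluorescence span divided by baseline fluorescence per well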
TMEM16A act – TMEM16A chloride channel activators or potentiators, primary screen, cell-based, HTS; HEK293 TMEM16A/YFP-H148Q/I152L, iodide quench fluorescence; active compounds read low; hit rate 0.3% among 340,000; Anoctamin-1 (Mus musculus), Q8BHY3; AID 623877, 2012; B-score at 10 µM;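 active = fluorescence-ratio B-score plate-corrected deviation score at least 3 library SD below zero, with starting fluorescence score within 5 deviations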;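 note: channel opened by trigger with iodide after compound preincubation; score built on the fluorescence ratio of max minus min over baseline; more negative score means more quench and so TMEM16A activation or potentiation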
* marks the source's active call; other numbers are inactive results; i = inactive; / = no result given.

SMILES	CHT inh	CHT allo act	ANO1 block	TMEM16A act
CCCCc1cc(=O)oc2cc(OCc3cc(OC)c(OC)c(OC)c3)c(Cl)cc12	i	i	i	-4.9*
O=C(COC(=O)c1cc(S(=O)(=O)N2CCOCC2)c(Cl)cc1Cl)NC1CC1	/	/	/	i
CCn1c(COc2ccccc2)nc2ccccc21	i	i	i	i
Oc1c(C=Nc2ccccc2Cl)[nH]c2ccccc12	i	i	i	-8.7*
CN(CC(=O)Nc1cc(S(=O)(=O)N2CCCCCC2)ccc1Cl)Cc1ccc2c(c1)OCO2	/	/	/	-14*
COc1cc(/C=N/NC(=O)Nc2ccccc2)ccc1OC(C)=O	i	i	i	i
NS(=O)(=O)c1ccc(NC(=O)c2cc(Cl)ccc2Cl)cc1	i	i	i	-5.5*
C/C(=N\N1CCN(c2ccc(Cl)cc2)CC1)c1cccc([N+](=O)[O-])c1	i	i	25*	i
O=C(Nc1ccccc1)c1ccccc1NS(=O)(=O)c1ccc(Cl)s1	i	i	100*	i
Cc1ccc(C)c(OCCC(=O)OCC(=O)c2c(N)n(C)c(=O)n(C)c2=O)c1	i	i	i	i
C=CCN1C(=O)/C(=C\c2ccc(Cl)cc2)N=C1SCC(=O)NCCC	i	i	i	-27*
CC(C)N(C(=S)Nc1cccc(C(F)(F)F)c1)C(C)c1ccccn1 (centres undefined)	i	i	100*	i
CN(C)CCCN(C(=O)c1ccco1)c1nc2c(F)cc(F)cc2s1	i	i	i	i
CC1CCc2c(sc3nc(C4CC4)nc(N4CCN(C(=O)c5ccco5)CC4)c23)C1 (centres undefined)	i	i	100*	i
CC(C)N1CCc2c(sc(NC(=S)NC(=O)c3ccccc3)c2C#N)C1	i	i	i	i
CCOC(=O)c1cccc(NC(=O)c2ccc3c(c2)C(=O)N(CC2CCCO2)C3=O)c1 (centres undefined)	i	i	i	i
O=C(O)CN1C(=O)/C(=C\c2ccc(OC(=O)c3ccco3)cc2)SC1=S	i	i	i	-5.9*
O=C(Nc1ccccc1C(=O)Nc1nnc(C(F)(F)F)s1)c1ccccc1	i	i	100*	-6.2*
COc1ccc2c(c1)c(CC(=O)NCc1cc([N+](=O)[O-])ccc1O)c(C)n2C(=O)c1ccc(Cl)cc1	i	i	100*	i
CCC1(c2ccccc2)NC(=O)N(CC(=O)Nc2ccc(S(=O)(=O)Nc3ncccn3)cc2)C1=O (centres undefined)	i	i	i	i
C=C1/C(=C\C=C2/CCC[C@]3(C)[C@@H]([C@H](C)CCCC(C)(C)O)CC[C@@H]23)C[C@@H](O)C[C@@H]1O	i	i	100*	/
CCCc1c(C(=O)Nc2cc(C)on2)cnn1-c1ccccc1	i	i	i	i
CN(C)CCCN(C(=O)COc1ccccc1)c1nc2ccc(Cl)cc2s1	i	i	i	-6*
O=C(CO/N=C/c1ccccc1O)N1CCc2ccccc21	i	i	i	i
Cc1ccc(S(=O)(=O)N2CCCN(c3nc4cc(C)ccc4cc3C#N)CC2)cc1	i	i	i	-14*
SMILES	CHT inh	CHT allo act	ANO1 block	TMEM16A act
Clc1ccc(-n2ncc3c(NCC4CCCO4)ncnc32)cc1 (centres undefined)	i	i	i	i
O=C(COc1ccc(Br)cc1)NC1CC1	i	i	i	i
COc1ccc(N2CC(NS(=O)(=O)c3cccs3)CC2=O)cc1OC (centres undefined)	i	i	i	i
O=S(=O)(c1cc(Cl)ccc1Cl)N1CCN(c2ccccn2)CC1	i	i	i	i
CC12CC3CC(C)(C1)CC(C(=O)NC1=NCCS1)(C3)C2	i	i	i	i
CCCCn1nc(C(=O)N(C)C2CCCCC2)c2ccccc2c1=O	/	/	/	-30*
COc1cccc(/C=C2/NC(=O)NC2=O)c1OCC(=O)Nc1ccccc1	i	i	i	i
